# Source: PubChem (several laboratories)
# PfGluPho inh – PfG6PD (Plasmodium falciparum) enzyme inhibition; PfGluPho enzyme, NADPH resazurin-diaphorase fluorescence; inhibition, % at 20 µM; hit rate 0.78% among 350,000; AID 504690;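 active means inhibition reaching at least a set limit at 20 µM in the primary screen, cut at about 59% in these data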;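 further: 0% = DMSO wells with substrate and 100% = DMSO wells lacking glucose-6-phosphate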
# Neddyl block – blocks human cullin neddylation; calls only at 25 µM; TR-FRET cullin neddylation, biochemical; hit rate 0.58% among 360,000; in the data active means inhibition above about 36%
# Target sequence (P61081 whole entry, looked up): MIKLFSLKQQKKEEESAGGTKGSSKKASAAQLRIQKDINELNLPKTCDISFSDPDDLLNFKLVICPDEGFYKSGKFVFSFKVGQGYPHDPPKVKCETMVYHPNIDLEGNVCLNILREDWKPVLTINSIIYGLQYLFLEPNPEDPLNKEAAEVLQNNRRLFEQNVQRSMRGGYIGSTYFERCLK
# Target sequence (Q13564 whole entry, looked up): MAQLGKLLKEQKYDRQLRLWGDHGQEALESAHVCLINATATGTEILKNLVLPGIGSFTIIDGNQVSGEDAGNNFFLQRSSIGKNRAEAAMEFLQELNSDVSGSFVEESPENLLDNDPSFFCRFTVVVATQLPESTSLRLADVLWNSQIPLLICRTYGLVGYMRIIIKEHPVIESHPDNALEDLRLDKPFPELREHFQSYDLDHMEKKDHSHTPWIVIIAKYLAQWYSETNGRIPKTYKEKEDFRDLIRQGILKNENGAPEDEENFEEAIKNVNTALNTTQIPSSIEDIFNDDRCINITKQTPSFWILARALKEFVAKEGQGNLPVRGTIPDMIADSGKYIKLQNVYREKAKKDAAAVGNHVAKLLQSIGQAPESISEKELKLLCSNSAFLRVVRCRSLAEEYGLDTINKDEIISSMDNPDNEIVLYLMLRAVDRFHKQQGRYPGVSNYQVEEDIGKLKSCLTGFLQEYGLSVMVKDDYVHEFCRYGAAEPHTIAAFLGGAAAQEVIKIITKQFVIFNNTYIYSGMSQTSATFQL
# proKLK7 act – activators of human kallikrein-7 zymogen | hit rate 0.9% among 370,000 | P49862 | activation, % at 7 µM | purified proKLK7, EDANS-DABCYL substrate fluorescence; 100% is mature enzyme control, 0% vehicle;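 active means activation above the mean of all tested compounds plus 3 SD, computed per campaign excluding outliers beyond control limits, cut at about 13% in these data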
# FAS TE block – inhibitors of human fatty acid synthase thioesterase domain; hit rate 0.67% among 360,000; AID 602261; inhibition, % at 15 µM; P49327; recombinant FAS-TE, OMFH fluorogenic substrate, fluorescence endpoint;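 active means compounds whose normalised, plate-corrected inhibition of enzyme fluorescence in the single-dose primary screen is 50% or more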;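 further: 0% = DMSO with enzyme and 100% = substrate without enzyme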
# proKLK7 act conf – confirmation of human kallikrein-7 zymogen activators; activation, % at 7 µM; shares compounds with proKLK7 act; AID 686949; purified proKLK7, EDANS-DABCYL substrate fluorescence; scaled: vehicle 0, mature enzyme 100; hit rate 68% among 3,200;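 active means activation, as change over the incubation, above the mean of all tested compounds plus 3 SD, cut at about 13% in these data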
# EDANS interfere – counter-screen for kallikrein-7 activators: EDANS-DABCYL optical interference; shares compounds with proKLK7 act; EDANS-DABCYL substrate fluorescence interference, no enzyme, 4 h; solvent 0%, active enzyme control 100%; activation, % at 7 µM; hit rate 80% among 3,200;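 active means activation above the all-compound mean plus 3 SD, ignoring values outside control-based bounds, cut at about 4.8% in these data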;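 further: value is the 4 h activation minus the activation read at time zero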
# Active calls of the source: *; i = inactive; . = no result shown. Hits are enriched below; roughly 2.7% of the tested compounds scored in any of these assays.
SMILES,PfGluPho inh,Neddyl block,proKLK7 act,FAS TE block,proKLK7 act conf,EDANS interfere
O=S(=O)(Nc1cccc(-c2cn3cccnc3n2)c1)c1ccccc1,-14,.,70*,-5,15*,18*
COc1ccc(O)c(C(=O)CC(=O)c2ccncc2)c1,-4,.,14*,-5,282*,290*
Cc1cccn2c(=O)c3cc(C(=O)NCCN4CCOCC4)c(=N)n(CCN4CCOCC4)c3nc12,-16,.,12,-3,.,.
Cc1ccc2nc(NC(=O)c3cccs3)sc2c1,7,.,27*,-8,4,12*
COCc1cc(C)nc2sc(C(=O)Nc3ccccc3Br)c(N)c12,13,.,2,18,.,.
COc1cc2ccccc2nn1,4,.,23*,-4,33*,39*
COc1cc(/C=C/C(=O)N2C(=O)c3cccc(N)c3C2=O)cc(OC)c1OC,15,.,21*,-7,307*,297*
Cn1c(=O)c2cc(S(=O)(=O)N3CCN(Cc4ccccc4)CC3)ccc2n(C)c1=O,.,.,0,.,.,.
O=C1CSc2ccc(C(=O)N3CCCC(C(=O)N4CCCN(Cc5ccccc5)CC4)C3)cc2N1 (stereo unspecified),.,.,1,.,.,.
CC(=O)Nc1ccc(NC(=O)c2nc(S(=O)(=O)Cc3ccccc3)ncc2Cl)cc1,9,i,1,23,.,.
CC(=O)c1cc(-c2ccc(Cl)c(C(F)(F)F)c2)c(=O)n2c1CCC2,.,.,1,.,.,.
CN(C)S(=O)(=O)c1cccc(C(=O)N/N=C\c2cccc(C#N)c2)c1,.,.,0,.,.,.
CC(C)c1ccc(-n2nc3ccc(N)cc3n2)cc1,-7,.,-2,10,.,.
Cc1ccc2c(c1)C(CS(=O)(=O)NCc1ccccc1)NC2 (stereo unspecified),.,.,0,.,.,.
Cc1cc(=O)oc2c3c(cc(OCC(=O)NCCN4CCOCC4)c12)OC(C)(C)CC3,10,.,34*,-2,57*,70*
CCCNC(=O)COC(=O)c1cc2c(=O)n3ccccc3nc2s1,14,.,20*,-9,73*,86*
O=C1Nc2ccc(S(=O)(=O)NCc3ccccn3)c3cccc1c23,14,.,16*,-8,72*,72*
Nc1[nH]c(=O)[nH]c(=O)c1N=Nc1cccc(Cl)c1,-18,i,0,-10,.,.
c1ccc(Cn2c(SCC3CCCCC3)nnc2-c2cccnc2)cc1,.,.,0,.,.,.
O=[N+]([O-])c1ccc(CS(=O)(=O)c2ccc(Cl)cc2)cc1,1,i,0,8,.,.
Cc1coc2c1c(C)cc1oc(=O)c(CC(=O)NCCCN3CCCC3=O)c(C)c12,5,.,23*,-4,4,2
CC1(c2nnnn2-c2ccc3c(c2)OCCO3)CCC(=O)N1CCc1c[nH]c2ccccc12 (stereo unspecified),.,i,0,-11,.,.
N#CCC[C@@H]1CC[C@]2(CCCN(C(=O)C3CCCCC3)C2)O1,.,.,0,.,.,.
CN(C)/C=N/c1nc2nccc(-c3cccnc3)n2n1,-9,.,13*,-4,65*,62*
CC[C@]12c3[nH]c4cc(-c5ccco5)ccc4c3CCN1C(=O)[C@@H](CC(=O)NCc1ccc(OC)c(OC)c1)C[C@@H]2C(=O)N1CCN(C(=O)C2CC2)CC1,29,.,122*,-2,72*,84*
SMILES,PfGluPho inh,Neddyl block,proKLK7 act,FAS TE block,proKLK7 act conf,EDANS interfere
COc1cc2cc(Oc3ccc4ccc(=O)oc4c3)c(=O)oc2cc1O,-11,i,37*,-4,36*,40*
CCNC(=S)Nc1ccc2c(c1)c(=O)n(C)n2Cc1cccc(C(F)(F)F)c1,.,.,20*,-4,-7,-6
CC1(C(=O)NS(=O)(=O)c2ccc(C#N)cc2)CCN1C(=O)CCc1ccc(Cl)cc1Cl (stereo unspecified),.,i,0,42,.,.
C=CCN1C(=O)[C@@H](CC(=O)NCCc2ccccc2OC)[C@]2(C(=O)OC)CCCCC=C12,.,.,0,.,.,.
O=C1C=C(N2CCOCC2)c2cccc3cccc1c23,20,i,27*,-10,0,1
C[C@H](CCCCC1(C)OCCO1)CCC(=O)N(c1ccccc1)c1ccccc1,.,.,1,.,.,.
CC(C)c1cc(NCCOCCO)n2c(nc3ccccc32)c1C#N,-18,.,54*,-4,52*,50*
O=C(NNc1ccccc1[N+](=O)[O-])Nc1ccccc1,21,i,.,2,.,.
COC(=O)C1=CNC=C(C(=O)OC)C1c1ccc(Cl)cc1,14,.,14*,-4,81*,80*
COC(=O)[C@]12C[C@H](CC(=O)N3CCN(C(=O)C4CC4)CC3)C(=O)N(Cc3ccco3)C1=C[C@H](C(C)C)O[C@@H]2C1CC1,.,.,0,.,.,.
Cc1ccc(S(=O)(=O)c2c(N)n(NC(=O)C3CC3)c3nc4ccccc4nc23)cc1,-31,.,37*,-8,11,4.1*
Oc1c(Br)cc(C=Nc2ccc3nc(-c4ccccc4)[nH]c3c2)c(O)c1Br,48,.,-12,.,.,.
CCOc1ccccc1-c1cnc(NC)cn1,.,.,15*,-11,31*,28*
CC(=O)c1cc(-c2ccc3c(c2)OCO3)c(=O)n2c1CCC2,.,.,0,.,.,.
CCN1C(=O)[C@H]2[C@@H](c3ccc(C)cc3)N3C(=O)N(c4cccc(C)c4)C(=O)[C@@]3(Cc3ccccc3)[C@H]2C1=O,-2,i,0,4,.,.
CNc1cncc(-c2cccc(C(=O)N(C)C)c2)n1,.,.,51*,-7,60*,63*
c1ccc2c(c1)nc(NCC1CCCO1)c1nnnn12 (stereo unspecified),-2,.,4,-9,.,.
NC(=N\N=Cc1ccccc1)/C(N)=N/N=Cc1ccccc1,3,i,1,2,.,.
O=C1NC(Cc2ccccc2)c2nc3ccc(F)cc3c(=O)n2-c2ccccc21 (stereo unspecified),.,.,0,.,.,.
CCOCCCNC(=S)Nc1ccc2nc(N3CCCC3)cc(C)c2c1,25,.,17*,-9,8,12*
Cc1ccccc1NC(=O)c1sc2nc(N3CCOCC3)c3c(c2c1N)CCCC3,56,i,-18,20,.,.
C[C@H](CO)N1C[C@H](C)[C@@H](CN(C)C(=O)Nc2ccccc2)Oc2c(NC(=O)Nc3ccc4c(c3)OCO4)cccc2C1=O,2,i,0,50,.,.
Cc1coc2c(C)c3oc(=O)c(CCC(=O)NCCCN4CCCC4=O)c(C)c3cc12,-5,.,5,-3,.,.
CS(=O)(=O)c1cccc(C(=O)Nc2ccc(-c3nc4ccccc4[nH]3)cc2)c1,9,.,84*,-2,55*,63*
CCOC(=O)CNC(=O)N(C)[C@H]1C[C@H]2c3[nH]c4ccccc4c3CCN2C(=O)[C@H]1[C@H](C)O,.,i,73*,-5,11,9.8*
O=C(NC1CCCCN(Cc2cccc(Cl)c2)C1=O)c1ccc(COc2ccccc2)cc1 (stereo unspecified),.,.,1,.,.,.
CCC(CC)COC(=O)C1=C(C)NC(=O)NC1c1ccc(OC)cc1 (stereo unspecified),12,i,1,9,.,.
COc1cc2c(cc1OC)CN(C1CCCN(Cc3cccc(C(C)=O)c3)C1)CC2 (stereo unspecified),-18,i,23*,-2,10,12*
